Records with an inconclusive call do not appear. Unmarked numbers belong to inactive results. Active and inactive are the calls of the source. The call rests on the fitted dose curve; in most records, active means well fitted inhibition curve with a large enough effect; inconclusive means small, poorly fitted or top-dose-only effect; inactive means flat fitted curve, though single readings scatter.
These compounds were tested on MCC-26 (assay: qHTS assay to identify novel small-molecules to repurpose for Merkel cell carcinoma treatment (AID 1296009; further: nearly all actives have a fitted effect of over 60% in size)). Details: MCC and control cell lines, CellTiter-Glo viability, 72 h; series mostly up to 46 µM; activity change, negative = cytotoxicity: at the top concentration.
Summary of the method: (§1)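 72 hr, 37 degree celsius; NPC 8-pt / MIPE 11-pt dose response; compound pinned in DMSO; CellTiter-Glo, 10 min RT, luminescence; normalized to no-cell and DMSO controls.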
On the % scale 0 is the no-effect control and ±100 the full control effect; potency means the concentration at half of the fitted maximal effect.

| Structure (SMILES) | activity change, negative = cytotoxicity |
| --- | --- |
| Cc1[nH]cnc1CN1CCc2c(c3ccccc3n2C)C1=O | 8.82% |
| O=Cc1ccc(O)c(O)c1O | -4.69% |
| CN(C)c1ccc(N=NS(=O)(=O)O)cc1 | 15% [at 92.7 µM] |
| C#C[C@]1(O)CC[C@H]2[C@@H]3CCc4cc(O)ccc4[C@H]3CC[C@@]21C | -20.8% |
| COc1cc(NC(C)CCCN)c2ncccc2c1 (stereo not given) | -12.3% |
| CCCCCCCCCCCCCCCCCC(=O)O | 9.56% |
| CC1(C)S[C@@H]2[C@H](NC(=O)[C@H](N)c3ccccc3)C(=O)N2[C@H]1C(=O)O | 8.37% |
| c1ccc(CCNc2nc(-c3ccccc3)cs2)cc1 | -9.23% |
| Nc1nc2ccc([N+](=O)[O-])cc2s1 | 1.03% [at 92.7 µM] |
| Oc1c(Br)cc(Br)c2cccnc12 | -24.8% |
| O=c1cc(-c2ccccc2)oc2ccccc12 | -10.6% [at 92.7 µM] |
| O=C(O)Cc1cccc(-c2cc(CCCCCCc3ccc(O[C@H]4O[C@H](CO)[C@@H](O)[C@H](O)[C@@H]4O)c(-c4cccc(CC(=O)O)c4)c3)ccc2O[C@H]2O[C@H](CO)[C@@H](O)[C@H](O)[C@@H]2O)c1 | 4.83% [at 0.597 µM] |

Each compound was assayed on MKL-1 in the same assay as above. Details: MCC and control cell lines, CellTiter-Glo viability, 72 h; series mostly up to 46 µM; activity change, negative = cytotoxicity: at the top concentration.
Summary of the method: as §1

| Structure (SMILES) | activity change, negative = cytotoxicity | Potency |
| --- | --- | --- |
| Cc1[nH]cnc1CN1CCc2c(c3ccccc3n2C)C1=O | 6.02% | – |
| O=C(OCc1ccccc1)c1ccccc1 | 0.335% | – |
| CN(C)c1ccc(N=NS(=O)(=O)O)cc1 | – | 5.12 µM (active) |
| COc1cc(NC(C)CCCN)c2ncccc2c1 (stereo not given) | – | 2.99 µM (active) |
| CCCCCCCCCCCCCCCCCC(=O)O | 7.92% | – |
| COC(=O)C1=C(C)NC(C)=C(C(=O)OCC(C)C)C1c1ccccc1[N+](=O)[O-] (stereo not given) | – | 21.1 µM (active) |
| O=C(O)/C=C\C(=O)O | 0.211% | – |
| COc1ccc(-c2cc(=S)ss2)cc1 | – | 26.6 µM (active) |
| CCCCC1C(=O)N(c2ccccc2)N(c2ccc(O)cc2)C1=O (stereo not given) | – | 1.5 µM (active) |
| CC1(C)S[C@@H]2[C@H](NC(=O)[C@H](N)c3ccccc3)C(=O)N2[C@H]1C(=O)O | 7.43% | – |
| CN(C)[C@@H]1C(=O)C(C(=O)NCN2CCCC2)=C(O)[C@@]2(O)C(=O)C3=C(O)c4c(O)cccc4[C@@](C)(O)C3C[C@@H]12 (stereo not given in full) | -5.33% | – |
| c1ccc(CCNc2nc(-c3ccccc3)cs2)cc1 | -17.6% | – |
| Cc1cc(O)c2ccccc2c1O | – | 21.1 µM (active) |
| CC(N)C(=O)OC(C)(C)Cc1ccc(Cl)cc1 (stereo not given) | -3.09% | – |
| CCCCCCOc1ccccc1C(N)=O | -21.4% | – |
| Clc1ccccc1-c1nc(-c2ccncc2)no1 | 0.786% | – |
| Nc1nc2ccc([N+](=O)[O-])cc2s1 | 3% [at 92.7 µM] | – |
| Oc1c(Br)cc(Br)c2cccnc12 | – | 11.9 µM (active) |
| CCCC(=O)OC[C@@H](OC(=O)CCC)[C@@H](OC(=O)CCC)[C@H](Cn1c2nc(=O)[nH]c(=O)c-2nc2cc(C)c(C)cc21)OC(=O)CCC | – | 6.68 µM (active) |
| O=c1cc(-c2ccccc2)oc2ccccc12 | 7.22% [at 92.7 µM] | – |
| Cc1c(C(=O)O)c(O)cc2c1C(=O)c1c(O)c([C@@H]3O[C@H](CO)[C@@H](O)[C@H](O)[C@H]3O)c(O)c(O)c1C2=O | -12.2% | – |
| O=C(O)Cc1cccc(-c2cc(CCCCCCc3ccc(O[C@H]4O[C@H](CO)[C@@H](O)[C@H](O)[C@@H]4O)c(-c4cccc(CC(=O)O)c4)c3)ccc2O[C@H]2O[C@H](CO)[C@@H](O)[C@H](O)[C@@H]2O)c1 | 6.03% [at 0.597 µM] | – |
| COC(=O)C1=C(C)NC(C)=C(C(=O)OCC(C)=O)C1c1ccccc1[N+](=O)[O-] (stereo not given) | – | 21.1 µM (active) |

— PubChem BioAssay (NCATS)
